# Reference: PubChem BioAssay
# Calls of active or inactive are those of the source.
# Experiments:
# [1] = small molecules captured by biotinylated probe aFSTL3 – biochemical, small-molecule microarray, fluorescence 635/667, stem cell growth factor project, primary screen (AID 1064); details: higher = more signal;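 further: measures binding of the biotinylated anti-FSTL3 antibody to printed compounds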
# [2] = binders from COS7 lysate, DM2A8 probe, primary screen, torsin A project, cell lysate, small-molecule microarray, fluorescence 635/667 (AID 1065); details: higher = more signal, COS7 lysate expressing mutant human TOR1A
# [3] = small molecules captured by biotinylated probe aFGF2 – biochemical, small-molecule microarray, fluorescence 635/667, stem cell growth factor project, primary screen (AID 1067); details: higher = more signal;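 further: measures binding of biotinylated aFGF2 protein to printed compounds on slides; z-score merges feature fluorescence and signal-to-noise across triplicate slides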
# [4] = small molecules captured by biotinylated probe aFGF10 – biochemical, small-molecule microarray, fluorescence 635/667, stem cell growth factor project, primary screen (AID 1071); details: higher = more signal;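 further: score merges 667 nm spot intensity and signal to noise from triplicate slides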
# [5] = molecular target: Neurogenic locus notch homolog protein 2 (Homo sapiens) (UniProt Q04721); assay: small molecules binding Notch2 protein – biochemical, small-molecule microarray, 635 nm fluorescence, stem cell growth factors, primary screen (AID 1073); details: higher = more signal
# Sequence of Neurogenic locus notch homolog protein 2 (Homo sapiens) (Q04721 whole entry, looked up, canonical isoform): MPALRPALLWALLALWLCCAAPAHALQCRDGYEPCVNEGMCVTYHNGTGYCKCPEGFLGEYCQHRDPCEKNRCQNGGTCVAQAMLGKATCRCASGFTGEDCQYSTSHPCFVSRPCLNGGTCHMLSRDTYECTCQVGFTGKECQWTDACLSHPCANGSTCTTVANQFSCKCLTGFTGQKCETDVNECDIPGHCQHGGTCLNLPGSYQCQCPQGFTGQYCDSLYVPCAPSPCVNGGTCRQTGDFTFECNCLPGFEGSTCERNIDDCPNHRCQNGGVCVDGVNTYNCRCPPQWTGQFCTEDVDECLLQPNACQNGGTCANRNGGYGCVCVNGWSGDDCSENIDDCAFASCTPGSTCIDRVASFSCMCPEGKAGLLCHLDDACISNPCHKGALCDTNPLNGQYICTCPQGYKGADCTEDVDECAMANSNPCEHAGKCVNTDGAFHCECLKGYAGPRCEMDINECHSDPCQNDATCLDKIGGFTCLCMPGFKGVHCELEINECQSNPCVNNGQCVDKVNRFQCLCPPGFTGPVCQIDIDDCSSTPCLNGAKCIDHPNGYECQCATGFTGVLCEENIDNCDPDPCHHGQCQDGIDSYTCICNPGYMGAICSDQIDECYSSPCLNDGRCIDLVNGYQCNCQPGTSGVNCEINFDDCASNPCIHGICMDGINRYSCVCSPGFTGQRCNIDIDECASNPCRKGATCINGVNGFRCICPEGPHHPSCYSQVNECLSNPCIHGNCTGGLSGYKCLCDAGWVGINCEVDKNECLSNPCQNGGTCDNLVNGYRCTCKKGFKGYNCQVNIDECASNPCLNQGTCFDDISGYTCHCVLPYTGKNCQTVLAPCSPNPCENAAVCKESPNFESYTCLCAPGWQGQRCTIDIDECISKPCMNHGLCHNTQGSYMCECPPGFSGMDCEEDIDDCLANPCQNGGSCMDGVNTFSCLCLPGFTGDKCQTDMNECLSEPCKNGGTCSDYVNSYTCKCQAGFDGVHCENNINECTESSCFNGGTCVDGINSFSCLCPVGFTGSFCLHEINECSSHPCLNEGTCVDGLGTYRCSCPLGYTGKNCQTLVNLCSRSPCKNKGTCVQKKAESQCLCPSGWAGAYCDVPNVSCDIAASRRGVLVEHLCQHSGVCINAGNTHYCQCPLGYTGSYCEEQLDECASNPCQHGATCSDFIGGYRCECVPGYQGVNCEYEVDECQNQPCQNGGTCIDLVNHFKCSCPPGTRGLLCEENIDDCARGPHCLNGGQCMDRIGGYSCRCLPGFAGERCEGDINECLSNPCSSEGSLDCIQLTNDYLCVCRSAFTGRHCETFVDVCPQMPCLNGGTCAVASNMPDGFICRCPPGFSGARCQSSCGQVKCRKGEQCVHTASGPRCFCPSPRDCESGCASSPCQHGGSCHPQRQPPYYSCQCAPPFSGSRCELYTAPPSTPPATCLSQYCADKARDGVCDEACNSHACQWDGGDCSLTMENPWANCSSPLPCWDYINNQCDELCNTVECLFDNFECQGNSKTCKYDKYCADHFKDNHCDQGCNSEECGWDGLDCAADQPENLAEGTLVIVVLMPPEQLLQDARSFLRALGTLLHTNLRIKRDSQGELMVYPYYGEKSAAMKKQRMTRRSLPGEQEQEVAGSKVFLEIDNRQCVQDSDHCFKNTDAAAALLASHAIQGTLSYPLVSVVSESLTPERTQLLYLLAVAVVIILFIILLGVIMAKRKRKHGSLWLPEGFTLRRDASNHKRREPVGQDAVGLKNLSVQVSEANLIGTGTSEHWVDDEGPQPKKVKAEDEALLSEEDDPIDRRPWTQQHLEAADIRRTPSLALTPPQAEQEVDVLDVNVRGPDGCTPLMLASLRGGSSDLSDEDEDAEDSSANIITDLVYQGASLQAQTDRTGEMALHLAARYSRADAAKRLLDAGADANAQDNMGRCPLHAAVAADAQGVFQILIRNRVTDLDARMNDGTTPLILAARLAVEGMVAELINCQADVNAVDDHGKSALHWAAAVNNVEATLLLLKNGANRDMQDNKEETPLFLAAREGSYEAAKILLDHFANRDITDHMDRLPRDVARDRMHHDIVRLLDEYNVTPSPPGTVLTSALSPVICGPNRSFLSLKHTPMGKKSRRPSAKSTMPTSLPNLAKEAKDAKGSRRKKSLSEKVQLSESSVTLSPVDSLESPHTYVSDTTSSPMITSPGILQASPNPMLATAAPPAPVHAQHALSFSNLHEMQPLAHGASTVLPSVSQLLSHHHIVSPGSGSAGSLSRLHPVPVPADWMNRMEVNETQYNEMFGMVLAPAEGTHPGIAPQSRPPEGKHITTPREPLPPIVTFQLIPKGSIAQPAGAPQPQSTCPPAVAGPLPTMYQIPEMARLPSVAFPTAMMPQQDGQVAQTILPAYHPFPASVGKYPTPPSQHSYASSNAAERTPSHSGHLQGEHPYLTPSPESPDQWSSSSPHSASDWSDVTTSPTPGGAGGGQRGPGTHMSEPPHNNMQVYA
# [6] = molecular target: Pro-neuregulin-1, membrane-bound isoform (Homo sapiens) (UniProt Q02297); assay: small molecules binding neuregulin-1 protein – biochemical, small-molecule microarray, fluorescence 635/667, psychiatric disease protein project, primary screen (AID 1075); details: NRG1 binding, 635 nm fluorescence, higher = more signal;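 further: score combines 667 nm spot fluorescence with signal to noise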
# Sequence of Pro-neuregulin-1, membrane-bound isoform (Homo sapiens) (Q02297 whole entry, looked up, the tested form may be a part, canonical isoform): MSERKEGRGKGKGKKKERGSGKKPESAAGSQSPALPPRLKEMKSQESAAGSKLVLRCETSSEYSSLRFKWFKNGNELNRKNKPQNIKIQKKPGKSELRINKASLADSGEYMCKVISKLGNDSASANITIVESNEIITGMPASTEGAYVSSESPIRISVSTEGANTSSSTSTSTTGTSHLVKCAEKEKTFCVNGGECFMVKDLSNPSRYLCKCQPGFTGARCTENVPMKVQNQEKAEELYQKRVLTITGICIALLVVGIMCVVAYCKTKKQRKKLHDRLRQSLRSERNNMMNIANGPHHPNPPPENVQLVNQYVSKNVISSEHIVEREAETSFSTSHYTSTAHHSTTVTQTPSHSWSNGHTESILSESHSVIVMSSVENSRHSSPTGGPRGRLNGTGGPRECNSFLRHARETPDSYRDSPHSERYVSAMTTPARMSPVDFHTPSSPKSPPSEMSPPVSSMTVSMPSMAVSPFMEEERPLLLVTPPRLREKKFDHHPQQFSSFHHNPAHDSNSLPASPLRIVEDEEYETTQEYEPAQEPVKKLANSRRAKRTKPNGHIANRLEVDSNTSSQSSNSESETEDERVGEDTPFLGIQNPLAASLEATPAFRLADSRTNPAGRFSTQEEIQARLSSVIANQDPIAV
# [7] = tested on: Neuregulin-1 EGF-like domain; assay: small molecules binding NRG1 EGF domain – biochemical, small-molecule microarray, 635 nm fluorescence, primary screen (AID 1081); details: higher = more signal;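 further: binding of the protein to compounds printed on small-molecule microarray slides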
# [8] = FRG1 expression reporter modulators in myotubes – cell-based, C2C12 myotubes, firefly/Renilla luciferase, luminescence, FRG1 inhibition for FSHD, primary screen (AID 1084); details: FRG1 promoter luciferase, higher = more signal, called active from +8 up or from −8 down
# [9] = small molecules captured by biotinylated probe aFST – biochemical, small-molecule microarray, fluorescence 635/667, stem cell growth factor project, primary screen (AID 1086); details: higher = more signal;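 further: score merges 667 nm fluorescence with signal-to-noise of each printed compound spot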
# [10] = binders of probe aHhip on microarray, primary screen, stem cell growth factor project, biochemical, small-molecule microarray, fluorescence 635/667 (AID 1087); details: higher = more signal;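 further: score merges spot fluorescence at 667nm with spot signal to noise ratio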
# [11] = tested on: PRMT1 (protein arginine N-methyltransferase 1); assay: small molecules binding arginine methyltransferase PRMT1 – biochemical, small-molecule microarray, 635 nm fluorescence, primary screen (AID 1088); details: higher = more signal;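 further: binding of Prmt1 protein to compounds spotted on small-molecule microarray slides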
# [12] = growth effects on S. cerevisiae YJM789 – YJM789 clinical isolate, OD600, 24 h, basal, primary screen (AID 1089); details: higher = more signal, called active from +8 up or from −8 down;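 further: growth of clinical yeast isolate S. cerevisiae YJM 789 seeded 1000 cells per well; test concentration not given here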
# [13] = S. pombe growth modifiers, basal conditions – strain 972, OD600, 24 h, no modulator, primary screen (AID 1090);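 further: basal condition with compound alone and no growth modifier present; test concentration not given here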; details: S. pombe 972 growth, higher = more signal, called active from +8 up or from −8 down
# [14] = budding yeast growth modifiers under rapamycin – strain BY4716, OD600, 96 h, primary screen (AID 1091); further: test concentration not given here; details: S. cerevisiae BY4716 + rapamycin, higher = more signal, called active from +8 up or from −8 down
# [15] = molecular target: Torsin-1A-interacting protein 2 (Homo sapiens) (UniProt Q8NFQ8); assay: small molecules binding lysate-expressed LULL1 – cell lysate, human LULL1 lysate, 635/667 nm fluorescence, primary screen (AID 1092); details: small-molecule microarray, hLULL1 lysate binding, 635 nm fluorescence; higher = more signal;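 further: probe is lysate of COS7 cells overexpressing human LULL1; score merges per-feature 667 nm fluorescence with signal-to-noise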
# Sequence of Torsin-1A-interacting protein 2 (Homo sapiens) (Q8NFQ8 whole entry, looked up): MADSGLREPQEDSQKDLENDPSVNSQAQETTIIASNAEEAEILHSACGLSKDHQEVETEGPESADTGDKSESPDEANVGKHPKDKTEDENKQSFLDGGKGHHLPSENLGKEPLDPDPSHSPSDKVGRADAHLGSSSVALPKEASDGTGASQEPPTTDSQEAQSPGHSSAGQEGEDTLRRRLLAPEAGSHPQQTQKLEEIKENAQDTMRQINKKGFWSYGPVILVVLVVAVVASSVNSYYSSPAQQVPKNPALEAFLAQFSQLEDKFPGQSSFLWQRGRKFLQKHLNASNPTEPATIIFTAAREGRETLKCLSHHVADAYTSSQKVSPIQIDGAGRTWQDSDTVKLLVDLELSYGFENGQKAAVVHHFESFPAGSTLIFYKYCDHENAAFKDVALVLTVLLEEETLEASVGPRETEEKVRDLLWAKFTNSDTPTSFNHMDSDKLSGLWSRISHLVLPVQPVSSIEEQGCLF
# [16] = optical density change of DRC41 E. coli – strain DRC41, OD650, 24 h, E. coli filamentation project, primary screen (AID 1093);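 further: MC1000 strain lacking acrAB efflux and sulA so SOS filamentation is blocked; test concentration not given here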; details: E. coli DRC41 growth, higher = more signal, called active from +8 up or from −8 down
# [17] = probe aLefty2 binding to arrayed compounds – biochemical, biotinylated probe, 635/667 nm fluorescence, primary screen (AID 1094); details: small-molecule microarray, higher = more signal;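 further: score merges spot fluorescence near 667 nm with spot signal-to-noise ratio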
# [18] = tested on: Noggin (protein binding on small-molecule microarray); assay: small molecules binding Noggin protein – biochemical, 635/667 nm fluorescence, primary screen (AID 1095); details: 635 nm fluorescence, higher = more signal;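 further: score merges 667 nm feature fluorescence with signal to noise over triplicate slides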
# [19] = molecular target: Neurogenic locus notch homolog protein 3 (Homo sapiens) (UniProt Q9UM47); assay: small molecules binding NOTCH3 protein – biochemical, 635/667 nm fluorescence, primary screen (AID 1096); details: small-molecule microarray, 635 nm fluorescence, higher = more signal
# [20] = probe aEGFR binding to arrayed compounds – biochemical, biotinylated probe, 635/667 nm fluorescence, primary screen (AID 1097); details: small-molecule microarray, higher = more signal;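 further: probe is a biotinylated anti-EGFR antibody binding compounds printed on slides; score combines fluorescence near 667 nm and signal to noise of each spot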
SMILES,composite z-score [1],composite z-score [2],composite z-score [3],composite z-score [4],composite z-score [5],composite z-score [6],composite z-score [7],z-score [8],composite z-score [9],composite z-score [10],composite z-score [11],z-score [12],z-score [13],z-score [14],composite z-score [15],z-score [16],composite z-score [17],composite z-score [18],composite z-score [19],composite z-score [20]
COc1ccccc1CN1C(=O)c2ccccc2[C@](Cc2ccccc2I)(C(=O)NCCN2CCOCC2)[C@@H]1c1ccc(CO)cc1,-0.291,0.148,0.103,0.479,1.37,1.39,1.3,-3.32 (inactive),1.08,-0.189,1.54,-2.4 (inactive),0.548 (inactive),-0.168 (inactive),3.27,0.0429 (inactive),-0.0028,1.12,1.09,-0.0502
CN1C(=O)C2C=CC(C(O)C3CCCCC3)N(N(c3ccccc3)c3ccccc3)C2C1=O (stereo not given),1.61,-0.277,0.182,-0.122,-0.112,1.12,0.659,-0.158 (inactive),0.236,-0.183,0.102,0.345 (inactive),1.25 (inactive),0.4 (inactive),2.5,-0.989 (inactive),0.368,-0.539,-0.396,0.114
CCCC=C(CCC)[C@@H](NS(=O)(=O)CC)c1ccccc1,-0.14,-0.534,0.0583,0.576,1.15,0.808,1.09,1.33 (inactive),0.725,-0.0645,1.17,0.472 (inactive),1.22 (inactive),0.565 (inactive),2.57,-0.66 (inactive),0.195,0.222,1.16,0.0093
O=C1C[C@@](C(=O)O)(c2ccc([N+](=O)[O-])cc2)[C@@H](c2ccc(CO)cc2)N1CC12CC3CC(CC(C3)C1)C2,0.524,0.603,-0.009,0.527,1.13,1.38,1.12,-2.54 (inactive),0.49,-0.196,1.54,0.629 (inactive),-2.98 (inactive),0.117 (inactive),2.3,0.91 (inactive),0.0446,0.257,0.857,0.06
O=C1NC(=O)C2C1C=CC(C(O)CCc1ccccc1)N2Nc1ccccn1 (stereo not given),0.313,0.478,-0.0881,0.0386,1.07,1.19,0.83,-0.338 (inactive),0.172,-0.407,0.509,-0.974 (inactive),1.51 (inactive),-0.312 (inactive),1.51,-0.581 (inactive),-0.0719,0.103,0.312,-0.0659
COc1ccc(CCNC(=O)[C@@H]2c3ccccc3C(=O)N(Cc3ccccc3C(F)(F)F)[C@H]2c2ccc(CO)cc2)cc1,0.114,1.02,0.0292,0.0105,-0.354,1.2,0.472,-0.646 (inactive),-0.211,-0.134,0.77,-0.0666 (inactive),0.057 (inactive),-0.0429 (inactive),2.92,0.415 (inactive),0.0258,-0.185,-0.0818,-0.216
NC(=O)NCC#Cc1ccc2c(c1)[C@]1(C(=O)N2)[C@H](c2ccc(OCCO)cc2)N2[C@H](c3ccccc3)[C@H](c3ccccc3)OC(=O)[C@H]2[C@@H]1C(=O)N1CCN(c2ncccn2)CC1,-0.584,0.936,-0.0767,0.766,0.0776,0.29,-0.178,0.565 (inactive),-0.194,-0.0564,1.34,1.77 (inactive),0.494 (inactive),4.43 (inactive),1.6,1.31 (inactive),-0.0933,1.63,0.772,-0.15
COC(=O)[C@@]1(Cc2ccc(F)cc2)[C@@H]2[C@@H](CC(=O)[C@H]2CC(=O)C(=O)N2CCCC2)CN1C(=O)c1ccccc1,0.664,-0.196,0.0255,0.56,1.71,1.85,1.12,2.38 (inactive),1.61,-0.24,1.27,0.347 (inactive),1.57 (inactive),3.52 (inactive),3.67,-0.708 (inactive),0.299,-0.413,1.03,0.147
COCCOC(=O)N1C(=O)[C@@]2(c3cc(C#Cc4ccc(OC)cc4)ccc31)[C@H](C(N)=O)[C@H]1C(=O)O[C@H](c3ccccc3)[C@H](c3ccccc3)N1[C@@H]2c1ccc(OCCO)cc1,-0.358,0.562,0.0014,0.62,1.17,0.869,1.28,0.574 (inactive),0.512,-0.251,1.53,2.17 (inactive),0.719 (inactive),4.88 (inactive),2.75,1.31 (inactive),-0.0757,1.43,1.07,0.0251
C=CC[C@]1(C(=O)NCC(O)CO)N=C(c2ccc(OCCCO)cc2)O[C@H]1c1ccccc1N=[N+]=[N-] (stereo not given in full),0.227,-0.444,0.0649,0.154,0.323,1.8,1.11,1.25 (inactive),0.375,0.23,1.03,-0.285 (inactive),-0.529 (inactive),-0.325 (inactive),3.31,0.346 (inactive),0.406,-0.0496,-0.0588,-0.142
COC(=O)[C@@]1(Cc2ccccc2)[C@H]2c3cc(C(=O)N4CCCC4)n(CCO)c3C[C@H]2CN1C(=O)c1ccccc1,1.35,2.52,0.759,0.77,1.58,1.62,1.15,-0.292 (inactive),2.6,0.216,0.718,-0.598 (inactive),1.45 (inactive),-1.88 (inactive),2.92,-0.237 (inactive),1.35,0.815,0.946,0.986
CCCN1C(=O)[C@@]2(Cc3ccccc3)N=C(c3ccc(OCCCO)cc3)O[C@H]2c2ccccc21,-0.0679,0.802,-0.047,0.186,0.498,0.602,1.12,-1.25 (inactive),-0.0754,-0.0573,1.54,-1.46 (inactive),-4.12 (inactive),1.52 (inactive),3.13,1.09 (inactive),0.152,1.29,1.05,-0.0976
CC(C)[Si](C#C[Si](C(C)C)(C(C)C)C(C)C)(O[C@H](C)c1cn(Cc2cccc(Cl)c2)nn1)C(C)C,-0.333,-0.0681,-0.123,0.316,0.496,0.528,0.94,-1.14 (inactive),0.323,-0.0994,1.36,0.487 (inactive),0.115 (inactive),-0.318 (inactive),1.04,2.18 (inactive),-0.148,0.52,0.902,0.0192
CCCN1C(=O)[C@@H]2Cc3c([nH]c4ccccc34)[C@@H](c3cccc(O)c3)N2C1=O,-0.588,0.247,-0.113,0.428,0.59,0.263,0.12,0.85 (inactive),-0.0001,-0.0994,0.213,-0.521 (inactive),-0.132 (inactive),0.385 (inactive),0.379,0.317 (inactive),-0.0823,0.287,0.423,-0.0424
COCCCNC(=O)[C@@]1(Cc2ccccc2)COC(c2ccc(OCCCO)cc2)=N1,0.0674,-0.321,-0.0745,0.821,0.694,1.77,0.99,-1.02 (inactive),0.696,-0.135,1.49,-1.29 (inactive),-1.98 (inactive),-1.27 (inactive),3.55,1.47 (inactive),0.0634,-0.233,0.117,-0.0828
C=C(COC)C(=O)CC[C@H](OC(=O)c1ccccc1-c1ccccc1C(=O)O)c1ccc(OCCO)cc1,-0.249,1.42,-0.0729,0.512,-0.0342,1.09,1.11,0.552 (inactive),0.347,-0.236,1.55,-1.73 (inactive),-0.613 (inactive),-0.509 (inactive),0.75,0.802 (inactive),-0.117,1.52,0.615,-0.111
C=CCC(OC(C)=O)[C@@H]1[C@@H](N(Cc2cccc3ccccc23)C(=O)Cc2ccc(F)cc2)c2cc(OCCCO)ccc2N1C(=O)Cc1ccc(OC)cc1 (stereo not given in full),-0.449,0.202,-0.116,0.493,-0.045,-0.418,-0.424,-1.05 (inactive),0.0417,-0.191,-0.151,-1.18 (inactive),0.246 (inactive),-0.72 (inactive),-0.0743,0.802 (inactive),-0.0137,0.122,0.159,-0.309
CC(C)(C)OC(=O)CC[C@@]1(C(=O)N2CCCCC2)N=C(c2ccc(OCCCO)cc2)O[C@@H]1c1ccccc1N=[N+]=[N-],0.358,0.805,0.147,1.03,1.66,1.89,1.41,-1.88 (inactive),1.34,-0.0237,1.53,-0.336 (inactive),-0.029 (inactive),-0.183 (inactive),3.49,1.11 (inactive),0.253,0.369,1.03,0.208
COCCOC(=O)N1C(=O)[C@@]2(c3cc(C#CCCO)ccc31)[C@H](C(=O)N1CCc3cc(OC)c(OC)cc3C1)[C@H]1C(=O)O[C@H](c3ccccc3)[C@H](c3ccccc3)N1[C@@H]2c1ccc(OCCO)cc1,-0.392,0.282,-0.0867,0.501,0.467,0.007,1.16,-0.561 (inactive),0.242,-0.216,1.55,-1.17 (inactive),-0.581 (inactive),2.59 (inactive),2.59,1.26 (inactive),-0.104,1.12,1.07,-0.0859
